# The panel holds about 79,000 compounds, 15% with a hit somewhere; the sample as a whole holds those more often. Values without a mark were called inactive. Activity calls are given as the source filed them. Rule as the data show it: active = growth inhibition above about 70%; inactive = the rest.
# What was measured:
# [1] = NCI Yeast Anticancer Drug Screen. Data for the rad50 strain (AID 155);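 also: 0% = growth of vehicle-only cultures of the same strain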; details: S. cerevisiae rad50 strain growth inhibition; at 50.0 µM; active compounds read high
# Summary of the method: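 Yeast carrying a defined DNA repair defect were exposed to test compounds, and growth was compared with vehicle-treated controls to give percent inhibition.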
# [2] = NCI Yeast Anticancer Drug Screen. Data for the mec2-1 strain (AID 157); details: S. cerevisiae mec2-1 strain, at 50.0 µM, active compounds read high
# Summary of the method: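 Yeast mec2-1 mutant treated with compound. Readout: growth inhibition vs vehicle controls.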
# [3] = NCI Yeast Anticancer Drug Screen. Data for the sgs1 mgt1 strain (AID 161);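 also: 0% = growth of cultures given vehicle only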; details: S. cerevisiae sgs1 mgt1 strain, at 50.0 µM, active compounds read high
# Summary of the method: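 Inhibition of yeast growth, normalised to vehicle-treated controls, is reported for a strain bearing genetic alterations in DNA damage repair.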
# [4] = NCI Yeast Anticancer Drug Screen. Data for the cln2 rad14 strain (AID 165);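 also: 0% = growth equal to vehicle treated cultures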; details: S. cerevisiae cln2 rad14 strain, at 50.0 µM, active compounds read high
# Summary of the method: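 cln2 rad14 yeast strain; compound exposure; growth inhibition read vs vehicle controls.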
# [5] = NCI Yeast Anticancer Drug Screen. Data for the bub3 strain (AID 167); details: S. cerevisiae bub3 mutant strain, at 50.0 µM, active compounds read high
# Summary of the method: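 Compounds were applied to a genetically altered yeast strain carrying a cell-cycle control defect. Growth inhibition was scored against vehicle-treated controls.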
# [6] = NCI Yeast Anticancer Drug Screen. Data for the mlh1 rad18 strain (AID 175); details: S. cerevisiae mlh1 rad18 strain growth inhibition; at 50.0 µM; active compounds read high
# Summary of the method: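 Yeast w/ defined DNA-repair lesions; compound exposure; growth vs vehicle controls → % inhibition.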
SMILES,growth inhibition [1],growth inhibition [2],growth inhibition [3],growth inhibition [4],growth inhibition [5],growth inhibition [6]
[N-]=[N+]=Nc1ccc(-c2nc(N)nc(N)n2)cc1,11.8%,0.35%,-2.55%,-4.75%,6.9%,15.2%
Cc1ccc2nc(-c3ccc(N=NNc4ccc(-c5nc6ccc(C)c(S(=O)(=O)O)c6s5)cc4)cc3)sc2c1S(=O)(=O)O,23.5%,6.85%,-9.7%,18.2%,12.3%,18.6%
Cc1ccc(S(=O)(=O)/C=C\S(=O)(=O)c2ccc(C)cc2)cc1,-7.35%,-3.15%,5.15%,-28.4%,3.15%,2.7%
CC(C)=CCc1c(O)ccc(C(=O)[C@H]2C(c3ccc(O)cc3O)CC(C)=C[C@@H]2c2c(O)cc(O)c3c(=O)c(CC=C(C)C)c(-c4ccc(O)cc4O)oc23)c1O (stereo partly specified),88.4% (active),90% (active),92% (active),89% (active),90.2% (active),89.8% (active)
CC(=O)OC1CC(C(C)C)CCC1C (stereo unspecified),18.1%,12.8%,6.3%,4.95%,-8.55%,11.7%
COC(=O)C1c2ccccc2CC(=O)N1NC(C)=O (stereo unspecified),15.6%,1.65%,-19.4%,9.65%,5.3%,10.4%
COc1ccc(-n2c(C)nc3c(cnn3CN3CCCCC3)c2=O)cc1,4%,-0.95%,-1.25%,-4.05%,8.75%,13.5%
COC(=O)C1=C(C)N(NC(=O)c2cccc(Cl)c2)C(C)(O)C12CCOC2=O (stereo unspecified),37.6%,-21.6%,4.15%,6.65%,0.6%,38.1%
ClC/C(=N\N1CCCCCC1)c1ccccc1,-7.8%,-4.05%,-4.75%,-10.2%,-1.6%,2.2%
COc1ccc(C(O)/C(=C/n2ccnc2)c2ccccc2)cc1OC (stereo unspecified),-23.8%,-17.8%,-15.6%,-5.85%,-7.65%,-25.2%
COc1cc(NCC2COc3c(ccc(OC)c3OC)C2=O)c([N+](=O)[O-])cc1OC (stereo unspecified),9.35%,20.2%,8.15%,15.4%,-5.3%,21.4%
CCOC(=O)c1[nH]c(-c2ccc(OC)cc2)c(C(=O)OCC)c1-c1ccccc1,38.6%,-4.7%,28.8%,-0.2%,3.05%,24.1%
c1ccc(N=C2CCCCCC2)cc1,-1.85%,14.2%,-5.8%,7.15%,-9.25%,-6.7%
CC1=CC(C)(C)SC(=S)N1,24.9%,5.3%,19.8%,-60.6%,-3.35%,29.3%
CC(=O)c1sc2c(c1OC(=O)c1ccc(Cl)cc1)c(=O)n(-c1ccccc1)c(=S)n2-c1ccccc1,9.55%,-8.9%,-11.2%,7.95%,11.9%,9.05%
C[N+](C)(C)CCOc1cccc(Br)c1,9.8%,14.5%,21.6%,29.8%,11.7%,23.9%
CC1=CC(CO)C2C(=O)NC(=O)C2C1C (stereo unspecified),7.2%,-6.15%,-9.75%,-39.5%,-17.1%,7.7%
O=C(CC(O)(CCc1ccccc1)c1ccccc1)N1CCC(O)(c2ccccc2)CC1 (stereo unspecified),97.2% (active),98.5% (active),98.2% (active),97.6% (active),97.8% (active),98.2% (active)

SMILES,growth inhibition [1],growth inhibition [2],growth inhibition [3],growth inhibition [4],growth inhibition [5],growth inhibition [6]
Cc1cc(C)c2ccc(NC(=O)CCC(=O)O)nc2n1,-15.1%,-32.5%,7.45%,10.7%,-27.4%,-13.4%
COc1ccc(NC(=O)N(C)C)cc1OC,14.8%,-5.25%,-4.2%,-25.6%,4.4%,15.8%
CC1(C)C2CC(c3ccccc3)C1/C(=C/O)C2=O (stereo unspecified),-16.9%,-3.2%,2.8%,36.8%,-3.85%,-2.9%
CC(C)C1CC(O)C(C)C(C(C)C)C1 (stereo unspecified),4.05%,-17.5%,-12.9%,-28.2%,-1.65%,-20.6%
O=C(O)c1ccccc1Sc1ccc([N+](=O)[O-])cn1,33.2%,5.1%,2.15%,-15.8%,6.4%,44.7%
Cc1ccc(N=c2cc(-c3ccccc3)oc3ccccc23)cc1,11.9%,-1.25%,11.7%,3.7%,12.7%,20.4%
CC(=O)CC(=O)CCCCC(=O)O,-0.15%,-11.1%,-6.55%,-22.6%,-5.6%,4.8%
CC(C)c1nc(N)nc(N)n1,4.8%,-23.8%,5.8%,12.8%,1%,-16.8%
O=NNc1nc2ncccc2cc1-c1ccccc1Cl,-7.8%,-6.05%,-5.9%,9.75%,-22.2%,-8.2%
O=C(CN1C(=O)CC(NC(=O)OCc2ccccc2)C1=O)NCC(=O)Oc1ccc([N+](=O)[O-])cc1 (stereo unspecified),31.6%,20.9%,26.9%,7.7%,4%,22.1%
CC(=O)Oc1ccc(I)cc1C(=O)O,5.7%,-29.4%,1.25%,-12.7%,6.75%,-11.8%
CCCOc1ccc(C(=O)O)cc1,10.8%,7.85%,6.3%,-2%,-14.8%,4.15%
Cc1nc2ccccc2nc1N1CCCC1,-6.2%,-29.1%,-26.9%,-25.2%,-47.8%,0.55%
CC(C)=CCC/C(C)=N\Nc1ccc([N+](=O)[O-])cc1[N+](=O)[O-],-39.4%,-6.7%,4.75%,-15.6%,2.15%,5.4%
CNc1ccc([N+](=O)[O-])cn1,19.9%,-13.4%,31.6%,8.75%,19.9%,4.15%
CCOc1c(N=Nc2ccccc2Cl)c(-c2ccccc2)nn1C(N)=S,6.75%,16.9%,-1.95%,6.1%,-3.95%,15.6%
Cc1ccc(S(=O)(=O)/N=C/[N-][n+]2cccc(C)c2)cc1,3.6%,8.8%,4.4%,-14.6%,0.45%,-4.2%
COc1cc2ccc3c4c(OC)cc5c(c4c[n+](C)c3c2cc1OC)OCO5,88% (active),91.3% (active),88.3% (active),88.7% (active),90% (active),87.2% (active)

# From PubChem BioAssay (NCI)
